This is an account of results in ChEMBL document CHEMBL4513216, “Probing the Open Global Health Chemical Diversity Library for Multistage-Active Starting Points for Next-Generation Antimalarials” (ACS Infect Dis, 2020).

The campaign covered roughly 69,000 compounds. About 8,600 (12%) showed an effect of 50% or more. This excerpt belongs to a sample that is enriched for strong results.

This test has as its system Plasmodium berghei. Put plainly: Screen against P. berghei liver stage (PbLuc), transformed with Luciferase, at 10uM. To be noted: tested at 10 uM. Format: functional, HepG2.
`CS(=O)(=O)N1CCN(c2ccnc(N3CCCCC3)n2)CC1`: the INHIBITION is reported as 58.5%. Under `CC(C)Cc1ncc2c(n1)CN(c1cc(NCCO)nc(N)n1)C2` stands 27.7%; under `CN1CCC/C1=N\S(=O)(=O)c1ccc(NC(=O)c2ccc(Cl)cc2)cc1`, 15.6%.

On to `O=C(NCc1ccc2c(c1)OCO2)c1ccc(N2CCCCCC2)nc1`, for which the INHIBITION was determined as -4.99%. To `Cn1ccnc1CNC(=O)N(CCCO)C1CCc2ccccc21` (stereo unspecified) belongs 8.05%; to `O=C(c1cc(C2CCCN(Cc3ccccn3)C2)no1)N1CCCC1` (stereo unspecified), 7.52%; to `CCn1ncc2c1C(COCC1CC1)N(Cc1nccs1)CC2` (stereo unspecified), 13.7%. To `CCC(CNS(=O)(=O)c1cccc(C(=O)OC)c1)N1CCCC1` (stereo unspecified) belongs -39.2%; to `NC(=O)c1cncc(N2CCN(Cc3ccc(F)cc3Cl)CC2)n1`, 69.3%; to `CC(=O)Nc1sc2c(c1C(=O)O)CCc1ccccc1-2`, 11.1%. To `CCC(=O)N1CCCC(c2nc(N(C)C)ncc2-c2ccc(F)cc2)C1` (stereo unspecified) belongs 73.1%; to `O=C(NCC1CCCO1)c1cc(-c2cccnc2)c2cnccc2n1` (stereo unspecified), 31.3%; to `CCc1nc(CN2CCCN(c3nc4ccccc4o3)CC2)no1`, -8.19%. As to `Cc1nnc2n1CCN(c1nc3ccccc3o1)C2`, the INHIBITION was 2.97%. To `O=C([C@@H]1COC[C@H]2CN(CC3CC3)C[C@H]21)N1CCC(F)CC1` belongs 12.7%; to `O=C(NCC1CCS(=O)(=O)C1)c1cccc(CN2CCCC2)c1` (stereo unspecified), 24.7%. With `CCC[C@@H]1CN(c2ncnc3sccc23)C[C@H]1C(=O)O`, the INHIBITION was -7.98%.

Turning to `CCN1CCCC(CNC(=O)CCc2ccc(OC)c(F)c2)C1` (stereo unspecified), the INHIBITION is 11.5%. Under `Cc1cc(C)cc(C(=O)Nc2cn[nH]c2)c1` stands 7.77%; under `CCNc1ncc(CN2C[C@@H]3CC[C@H]2CN(C(=O)C2CCC2)C3)cn1`, 60.4%; under `COc1ccc(-c2nc(C)cc(SCC(N)=O)n2)cc1`, 85.5%.

With `CN1C(=O)CCC12CCCN(Cc1nccs1)C2` (stereo unspecified), the INHIBITION was found to be 59%.

For `COc1ccc(CN2CCO[C@H]3CN(C(=O)C4CC4)CC[C@H]3C2=O)cc1`, the INHIBITION is recorded as -47%. Under `O=C(O)Cc1cccc(-n2ccnc2-c2ccc(Cl)s2)c1` stands 53.3%; under `CCN1CC2(CC1=O)CN(Cc1ccsc1)CCN(C(=O)C(C)C)C2` (stereo unspecified), 20.9%. As to `C[C@@H]1CN(C(=O)c2nc3sccn3c2-c2ncc[nH]2)C[C@H](C)O1`, the INHIBITION was 11.3%. To `CSc1ccccc1CN1CCn2nc(CNC(=O)N(C)C)cc2C1` belongs 4.97%; to `CC(=O)c1cc2ncc(C(=O)NC3CCCC3)cc2[nH]1`, 8.52%; to `CCOCC(O)CN1CCN(C(=O)c2cc(C)ccc2OC)CC1` (stereo unspecified), -35.7%. To `CC(SCc1cc(Br)cc2cccnc12)C(N)=O` (stereo unspecified) belongs 58.1%; to `CN(C)C(=O)CN1CC[C@]2(CN(CC3CC3)C[C@H]2c2ccccc2)C1=O`, 26.5%.

Take `O=C(NCC1CCCO1)c1c(-n2cnnn2)sc2c1CCC2` (stereo unspecified): the INHIBITION is given as -1.58%.

Take `Cn1nccc1C(=O)N1CCCC1c1[nH]ncc1C(N)=O` (stereo unspecified): the INHIBITION worked out at -31%. Consider `CN(Cc1ccco1)Cc1ccccc1CNC(=O)c1csnn1`, for which the INHIBITION stood at 46.4%. Consider `Cc1c(-c2cccs2)nn2c(=O)c3c([nH]c12)CN(C(=O)C1CC1)C3`, for which the INHIBITION came to 43.7%. Under `CS(=O)(=O)N1CC(c2ncn3ccccc23)C1` stands 70.4%.

On to `CCc1cc(=O)n(CC(=O)N2CCCC2)c(-c2cccc(F)c2)n1`, for which the INHIBITION is 46.6%. Under `O=C(c1cscn1)N1CCc2ncnc(-c3ccncc3)c2CC1` stands -7.24%.

In the case of `Cc1nc(NCc2nncn2C2CC2)c2c(CC(C)C)csc2n1`, the INHIBITION is 45.4%. Under `O=C(CCc1nccs1)N1CCN(c2ncccn2)CC1` stands 26.1%; under `COCCNC(=O)c1nnn(Cc2ccccc2)c1OC`, 19.3%. As for `CC1(C)CNC(=O)CN(C(=O)Cc2ccccc2)C1`, the INHIBITION came to -1.99%. To `Cc1nc(C(C)NC(=O)c2cn(C/C=C/c3ccccc3)nn2)n[nH]1` (stereo unspecified) belongs 29.1%; to `O=C(C1CCCN(Cc2cccc(F)c2)C1)N1CCc2sccc2C1` (stereo unspecified), 14.1%; to `c1cc(CN2C[C@@H]3OCCN(CCN4CCCC4)[C@@H]3C2)cs1`, 11.3%. To `CC(C)(C)NC(=O)CN1CCCN(Cc2ccc(C#N)cc2)CC1` belongs -7.77%; to `COc1cccc(N2CCN(Cc3nccc(OC)c3OC)CC2=O)c1`, 11.2%.

For `COc1c(C2CCCN2C(=O)c2ccc(N(C)C)nn2)c(C)nn1C` (stereo unspecified), the INHIBITION was -57.4%. For the compound `FC(F)(F)c1ccnc(N2CCCC(N3CCOCC3)C2)c1` (stereo unspecified), the INHIBITION was 40.5%. Regarding `CCOc1ccccc1N1CCN(c2nnc(C)o2)CC1`, the INHIBITION is given as 7.4%. As for `Cc1cccc(NC(=O)[C@@H]2CCCN2Cc2cnc3ccccn23)n1`, the INHIBITION was 45.7%.

As for `COc1cccc(CNCc2c(C(C)C)nn(C)c2N(C)C)c1OC`, the INHIBITION worked out at -7.84%.

As to `CCCC(=O)NC1CCCN(Cc2cccs2)C1` (stereo unspecified), the INHIBITION is on record as 7.24%. To `Cc1ccc(CN2C[C@H](OCCN(C)C)[C@H]3OCCC[C@H]32)o1` belongs -102%; to `CC(=O)N1CC[C@H]2OCC[C@@H](C(=O)Nc3cccnc3C)[C@H]2C1`, -14.2%; to `CC(C)C[C@H](NC(=O)NC1CCS(=O)(=O)C1)C(=O)NCc1cccnc1` (stereo partly specified), 44.9%.

For `Cn1ccc(C(=O)N2CCC3(CC2)CC(Nc2cnccn2)CO3)n1` (stereo unspecified), the INHIBITION worked out at -4.26%.

As for `CCn1c(C2CCCNC2)nn(Cc2ccc(C(=O)NC)o2)c1=O` (stereo unspecified), the INHIBITION is reported as 38.5%. To `O=C(c1cnc(-c2noc3cc(N4CCCC4)ccc23)s1)N1CCCC1` belongs 8.31%. Take `Cn1cnc2c1CCN(Cc1csc(-c3ccc(F)cc3)n1)C2`: the INHIBITION is reported as -2.522%. Under `O=C1NCCCCC1NC(=O)N1CCCc2cc(F)ccc21` (stereo unspecified) stands 58.9%; under `Fc1ccc(CN2CCn3cc(Cn4cccn4)nc3C2)cc1`, -53.6%; under `Cc1ccnc(OC[C@@]23CCO[C@@H]2CCN(c2ncccn2)C3)n1`, 23.3%. Turning to `CCC(CC)Cn1ncc(N2CCOCC2)cc1=O`, the INHIBITION came out at 23.8%. Under `Cc1ccc(C(=O)N2CCC3(CCCN(c4ncc(F)cn4)C3)C2)cn1` (stereo unspecified) stands 36.7%; under `Clc1ccc2cccnc2c1CN1CCCC1Cn1cncn1` (stereo unspecified), 66.2%. To `O=C(c1cccc(O)n1)N1CCC(O)(CN2CCC(F)(F)CC2)C1` (stereo unspecified) belongs -21.6%.

For the compound `Cc1nc(CN2C(=O)COC3(CCN(C(N)=O)CC3)C2C)cs1` (stereo unspecified), the INHIBITION stood at -10.3%. To `COc1ccccc1CN(Cc1cccc(C)c1)C(=O)[C@@H](N)CC(=O)O` belongs 11.8%.

Consider `O=S(=O)(Cc1ccccc1F)NC(CO)c1ccco1` (stereo unspecified), for which the INHIBITION worked out at 45.1%. Under `Cc1ccc2nc(CNc3ccccc3C(=O)NC3CC3)cn2c1` stands 7.38%; under `CCOc1ccc(CN(C)C(=O)c2nc(N3CCCC3)ncc2Cl)cc1`, 24.8%; under `CCc1nc2n(n1)CC(NCC(=O)Nc1oc(C)c(C)c1C#N)CC2` (stereo unspecified), -13.5%. To `CN(Cc1cccnc1)C(CO)c1cccc(Br)c1` (stereo unspecified) belongs 85.2%; to `O=S1(=O)CCC(CNS(=O)(=O)N2CCc3ccccc3C2)C1` (stereo unspecified), 52.2%. As for `CCCn1nc(C2CCNCC2)n(Cc2ccccc2)c1=O`, the INHIBITION came out at 26.8%. To `CN(C)S(=O)(=O)c1ccc(-c2nc(C#N)c(NC(C)(C)C)o2)o1` belongs 16%. To `Cc1cc(C)c(C#N)c(NCCSc2nncn2C)n1` belongs 7.45%; to `CC(C)CC(=O)N1CCCC1c1cc(CO)[nH]n1` (stereo unspecified), -0.7%; to `CN(C)CCN1CCOCC2(CCCN(C(=O)c3ccccc3)C2)C1` (stereo unspecified), 20.9%. As to `CC(C)COc1cccc(-c2nc3c([nH]2)CCNC3)c1`, the INHIBITION is 41.5%. With `CCCc1nc(C)c(C(=O)NCCn2nc3ccccn3c2=O)s1`, the INHIBITION stood at 52.8%.

Take `Cc1cc(Oc2ccccc2F)nc(C2CCCCN2)n1` (stereo unspecified): the INHIBITION was 10.9%.

For `COc1ccc(CNCC2CN(C3CC3)CCO2)cc1OC` (stereo unspecified), the INHIBITION was -13.6%. Turning to `COc1ccccc1C(C)CC(=O)N1CCCS1(=O)=O` (stereo unspecified), the INHIBITION is recorded as -6.7%.

On to `COc1cccc(-c2noc(C3CCN(Cc4cn(C)nc4C)C3)n2)c1` (stereo unspecified), for which the INHIBITION is reported as 84.8%. Under `Cc1ccc(C(=O)O)c(N2Cc3cnc(C(C)(C)C)nc3C2)n1` stands -7.27%; under `CC(=O)N1CCCN(C(C)c2ccc(Br)cc2)CC1` (stereo unspecified), -19.2%; under `N#Cc1ccc(N2CCC3(CCC(=O)N3CCN3CCCC3)CC2)nc1`, 68.4%.

On to `c1cc(-c2c[nH]c([C@@H]3COCCN3Cc3ncc[nH]3)n2)ccn1`, for which the INHIBITION is 54.7%. For `Cc1ccc(Cn2cc(C)c(N)n2)cc1`, the INHIBITION worked out at 8.53%. Under `COCCCN1CC2(CCCN(c3ncc(Cl)cc3F)C2)CCC1=O` (stereo unspecified) stands 37.7%; under `Clc1cccc(C(CNCc2ccccn2)N2CCOCC2)c1` (stereo unspecified), 53.9%; under `COc1ccc(-c2cc3nn(CC(=O)NC(C)C)c(=O)n3c(C)n2)cc1`, 53.2%. For the compound `O=C(c1cccs1)N1C[C@H]2CCC[C@@]2(COCC2CCOCC2)C1`, the INHIBITION worked out at 77.7%. To `COCCCN1C(=O)CC[C@H]2CN(c3cnc4ccccc4n3)CC[C@H]21` belongs 28.5%; to `Fc1ccc(-c2nnc(CN3CCCC(Cn4cncn4)C3)o2)cc1` (stereo unspecified), -105%; to `Cc1cc(C)c2c(OCC(=O)N(C)CC(=O)NC(C)C)nn(C)c2n1`, -0.275%.

`COc1ncc(-c2ccc(C(N)=O)cc2)c(OC)n1`: the INHIBITION is reported as 9.41%.

As to `CCN1CC[C@@]2(C(=O)N3CCOCC3)CCN(S(=O)(=O)CC)CC[C@@H]12`, the INHIBITION stood at 17.4%. To `COc1ccc(Cl)cc1CCNC(=O)NCc1cnn(C)c1C` belongs -9.35%.
